Rows were chosen to be rich in hits. Some 9.5% of all compounds tested hit in one or more screens of this group.
SARS PLpro yeast: SARS-CoV PLP inhibition in yeast. 0.19% of 330,000 active. Potency, µM (highest dose often 32.9 µM), usual class: activators. S. cerevisiae expressing SARS-CoV PLpro, growth rescue; further: nearly all actives have a fitted effect of over 55% in size
NS1 function inh: influenza NS1 inhibition. 0.4% of 270,000 active. Potency, µM (top dose mostly 46.1 µM). AID 2326; further: actives are rising curves; nearly all actives have a fitted effect of over 50% in size
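In this qHTS, NS1 from influenza A is expressed in budding yeast, where it slows growth. Cells are switched from glucose to 2% galactose medium (pH 6.0, -URA), treated with compound, and growth recovery is read at OD600.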
Pf growth 96h: P. falciparum growth inhibition at 96 hours; P. falciparum luciferase reporter growth, 96 h; 6.9% of 320,000 active; Potency, µM (titrated, usually from 28.7 µM), most hits filed as inhibitors; AID 504834; active means well fitted inhibition curve with a large enough effect; inconclusive means small, poorly fitted or top-dose-only effect, or another doubt; inactive means no such curve, though single readings can be large or run the other way
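Plates of compound plus infected erythrocytes (2% hematocrit, 0.05% parasitemia final) incubate 96 hours, 37 C, 5% CO2. Detection reagent added; reduced luminescence from the parasites' luciferase reporter flags inhibition.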
Pf growth 48h: P. falciparum growth inhibition at 48 hours (one generation); P. falciparum luciferase growth in erythrocytes, 48 h; Potency, µM (highest dose often 28.7 µM), most hits filed as inhibitors; 5.9% of 310,000 active; AID 504832; active means well fitted inhibition curve with a large enough effect; inconclusive means small, poorly fitted or top-dose-only effect, or another doubt; inactive means no such curve, though single readings can be large or run the other way
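Here the parasites carry a stable luciferase gene and grow inside erythrocytes in Albumax-based RPMI medium with compound for one erythrocytic cycle. Activity is scored as loss of luminescent signal.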
RE007 growth inh: less growth of the S. pombe RE007 Vpr strain. S. pombe RE007 Vpr strain, BacTiter-Glo ATP luminescence, 24 h. Potency, µM (top dose mostly 92.2 µM), usual class: inhibitors. 0.21% of 360,000 active. AID 651644; active means well fitted falling curve with a large enough effect; inconclusive means small, poorly fitted or top-dose-only effect; inactive means no such curve, though single readings can be large or run the other way; further: nearly all actives have a fitted effect of over 50% in size
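Fission yeast RE007 carrying one integrated HIV-1 vpr copy, seeded at OD 0.01 in PMG+AL medium with 23 nL pinned compound. Grown 24 h at 30 degrees; viability read by BacTiter-Glo luminescence after 5 min.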
Of the large screens only hits and unclear results are named; the others gave an inactive call. Unless noted, the call rests on the fitted dose curve.

Cc1cccc(S(=O)(=O)NC(=O)C2(C)CCN2C(=O)c2cccc(F)c2)c1 (stereo not given)	none (no result: SARS PLpro yeast, NS1 function inh, Pf growth 96h, Pf growth 48h)
CNc1cc(C)nc(-n2nc(C)cc2C)n1	Pf growth 96h 4.7µM, Pf growth 48h 8.3µM
COc1cccc(CN(C)C(=O)c2ccc(NC(=O)CC3SC(N4CCCCC4)=NC3=O)cc2)c1OC (stereo not given)	none (no result: SARS PLpro yeast, NS1 function inh, Pf growth 96h, Pf growth 48h)
Fc1ccc(N2N=C(c3cccs3)CC2c2ccccc2)cc1 (stereo not given)	Pf growth 48h 13µM (no result: NS1 function inh)
COc1cccc(C(=O)NCC2CCN(c3ccc(S(=O)(=O)N4CCOCC4)cc3)CC2)c1	Pf growth 96h 5.2µM, Pf growth 48h 12µM
CC1CCCC(NC(=O)CCC(=O)N2CCOc3ccccc32)C1C (stereo not given)	Pf growth 96h 9.28µM
CC(C)c1cccc(OCCN2CCCC2)c1	Pf growth 96h 10.4µM
COc1ccc(/C=C2\CCC(C3CCCC3)C2=O)cc1OC (stereo not given)	none
CCOC(=O)C1=C(C)N(c2ccc(OC)cc2)C(=O)/C1=C\c1ccc(O)c(OCC)c1	Pf growth 48h inconclusive
C[C@H](NS(=O)(=O)c1ccc2c(c1)OCCCO2)C(=O)N1CCN(Cc2ccc(C#N)cc2)CC1	Pf growth 96h inconclusive (no result: NS1 function inh)
COc1ccc(CCC2(C)NC(=O)N(C(C)C(=O)N3c4ccccc4CC3C)C2=O)cc1 (stereo not given)	Pf growth 96h inconclusive, Pf growth 48h 13µM (no result: NS1 function inh)
N#Cc1c(-c2ccccc2)nc(SCC(=O)N2c3ccccc3Sc3ccccc32)[nH]c1=O	NS1 function inh inconclusive
CC(C)C(NS(=O)(=O)c1cccs1)C(=O)N1CCC(C(N)=O)CC1 (stereo not given)	none (no result: NS1 function inh)
OCC1(CO)COC(C(Cl)(Cl)Cl)OC1	none (no result: SARS PLpro yeast, NS1 function inh, RE007 growth inh)
CC(=O)Nc1cccc(C(=O)OC(C(=O)c2ccc(C)cc2)c2ccccc2)c1 (stereo not given)	Pf growth 48h 1.5µM
O=c1[nH]c(/C=C\c2ccccc2F)nc(O)c1[N+](=O)[O-]	Pf growth 96h 13.1µM
CC(=O)N/N=C(/C)c1ccc(NC(=O)c2csc(C)c2C)cc1	none
COC(=O)c1c(N2C(=O)Nc3ccccc3N2O)sc(C)c1C	Pf growth 96h 5.22µM (no result: NS1 function inh)
CCOc1ccc(OCCSc2nnnn2C2CCCCC2)cc1	Pf growth 96h 10µM
Cc1ccnn1-c1ccc(C(=O)N2CCCN(S(=O)(=O)c3ccc(F)cc3)CC2)cc1	Pf growth 96h inconclusive, Pf growth 48h inconclusive (no result: NS1 function inh)
COC(=O)[C@@]12CCCN1[C@H](c1ccc(-c3ccccc3)cc1)[C@@H]1C(=O)N(C)C(=O)[C@@H]12	Pf growth 96h inconclusive, Pf growth 48h 7.4µM (no result: NS1 function inh)
CCC1CCc2sc(C(=O)OCC(=O)N(CCOC)c3c(N)n(Cc4ccccc4)c(=O)[nH]c3=O)cc2C1 (stereo not given)	Pf growth 96h 10µM, Pf growth 48h inconclusive (no result: NS1 function inh)
COc1ccccc1NS(=O)(=O)c1ccc(C)c(C(=O)NCC2(N(C)C)CCCCC2)c1	Pf growth 96h inconclusive, Pf growth 48h inconclusive (no result: NS1 function inh)
Cc1ccc(COc2ccc(Br)cc2/C=N/O)cc1	RE007 growth inh 32µM
CNC(=S)N(Cc1cccs1)Cc1cc2cc(OC)ccc2[nH]c1=O	Pf growth 96h 7.38µM, Pf growth 48h inconclusive
OC1(C#CCN2CCOCC2)CCCCC1	none (no result: NS1 function inh)
COc1ccc(OC)c(S(=O)(=O)NC(C)c2cnn(-c3ccccn3)c2C)c1 (stereo not given)	Pf growth 96h 15µM
O=C(Nc1ccc(Oc2ccc3ccccc3c2)cc1)c1ccco1	Pf growth 48h 2.1µM, RE007 growth inh inconclusive (no result: Pf growth 96h)
CCc1ccc(NC(=O)COc2coc(CN3CCc4ccccc4C3)cc2=O)cc1	Pf growth 96h inconclusive, Pf growth 48h 9.3µM (no result: NS1 function inh)
O=C(N/N=C/c1ccc2c(c1)OCO2)c1cc(-c2ccncc2)nc2ccccc12	Pf growth 96h inconclusive, Pf growth 48h inconclusive

Screens: PubChem BioAssay, National Center for Advancing Translational Sciences (NCATS)
